From PubChem BioAssay (NCI)
About 83,000 compounds went through this panel and 20% of them were active in at least one assay; those are over-represented in the sample as a whole.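 Growth was measured after 48 h exposure to one concentration of compound in 96-well plates. Values under 10 count as active.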 A number with no mark means an inactive call. Active and inactive are the calls of the source.

Legend:
Assay in all cases: NCI-60 one-dose screen, 48 h (100 = growth as untreated, 0 = no growth, -100 = all killed)
Conditions in all cases: 10 µM unless noted
SK-MEL-2 melanoma = system: SK-MEL-2 melanoma
EKVX NSCLC = system: EKVX NSCLC
SN12C renal = system: SN12C renal
UO-31 renal = system: UO-31 renal
TK-10 renal = system: TK-10 renal
ACHN renal = system: ACHN renal
CAKI-1 renal = system: CAKI-1 renal
A498 renal = system: A498 renal
CCRF-CEM leukemia = system: CCRF-CEM leukemia
MOLT-4 leukemia = system: MOLT-4 leukemia
SR leukemia = system: SR leukemia
RPMI-8226 leukemia = system: RPMI-8226 leukemia
OVCAR-8 ovarian = system: OVCAR-8 ovarian
OVCAR-5 ovarian = system: OVCAR-5 ovarian
OVCAR-4 ovarian = system: OVCAR-4 ovarian
SK-OV-3 ovarian = system: SK-OV-3 ovarian
IGROV1 ovarian = system: IGROV1 ovarian
OVCAR-3 ovarian = system: OVCAR-3 ovarian
HS 578T breast = system: HS 578T breast
NCI/ADR-RES ovarian = system: NCI/ADR-RES ovarian

| Compound | growth (SK-MEL-2 melanoma) | growth (EKVX NSCLC) | growth (SN12C renal) | growth (UO-31 renal) | growth (TK-10 renal) | growth (ACHN renal) | growth (CAKI-1 renal) | growth (A498 renal) | growth (CCRF-CEM leukemia) | growth (MOLT-4 leukemia) | growth (SR leukemia) | growth (RPMI-8226 leukemia) | growth (OVCAR-8 ovarian) | growth (OVCAR-5 ovarian) | growth (OVCAR-4 ovarian) | growth (SK-OV-3 ovarian) | growth (IGROV1 ovarian) | growth (OVCAR-3 ovarian) | growth (HS 578T breast) | growth (NCI/ADR-RES ovarian) |
| --- | --- | --- | --- | --- | --- | --- | --- | --- | --- | --- | --- | --- | --- | --- | --- | --- | --- | --- | --- | --- |
| CCOC(=O)c1cc(C(=O)c2cc(OC)c(OC)c(OC)c2)n2c1ccc1ccccc12 | 50.2% | 52.2% | 25.3% | 32.2% | 80.6% | 33.5% | 27.3% | -10.9% (active) | 8.36% (active) | 33.4% | 10.8% | 11.2% | 32.7% | 46.5% | 40.8% | 34.7% | 31.4% | -17.3% (active) | 11.6% | 18% |
| C=CCn1cc(-c2nc3ccccc3s2)c2cc(-c3ccc4c5c(cccc35)C(=O)N(CCN3CCNCC3)C4=O)ccc21 | 99% | 87.8% | 76.3% | 80.7% | 132% | 67.4% | 74% | 98.9% | 30.2% | 92.8% | 4.31% (active) | 46.7% | 13.7% | 90.3% | 88.5% | 101% | 68.1% | 105% | 91.8% | 83.1% |
| C=C(C)[C@@H]1C[C@@H]2Cc3ccc(Cl)c(C)c3N1O2 | 96.4% | 86.2% | 97.3% | 99.3% | 53.8% | 96.8% | 89.8% | 83.2% | -68.9% (active) | -2.28% (active) | 80.2% | 78.6% | 107% | 79.5% | 91.7% | 99.6% | 111% | 105% | 97% | 94.2% |
| Cn1cc(-c2cnc3ccc(NC(=O)Nc4ccc(F)c(Br)c4)cc3n2)cn1 | -3.42% (active) | 29.7% | 46.1% | 16.9% | 52% | 20.2% | 12.8% | 16.5% | 4.33% (active) | -21.2% (active) | 34% | -34.1% (active) | 7.83% (active) | 51.2% | 10.7% | 44.7% | 32.8% | 28.2% | 37.4% | 12.4% |
| C=C[C@@H]1C[C@H](O)Cc2c(C)cc(C)cc2N1 | 111% | 86.9% | 95.9% | 96% | 85.8% | 103% | 97.2% | 89.9% | -19% (active) | -46.2% (active) | 82.8% | 84.7% | 98.5% | 89.3% | 108% | 106% | 109% | 112% |  | 97.1% |
| COC(=O)[C@]12CC[C@@H](C)[C@H](C)[C@@H]1C1=CC[C@@H]3[C@@]4(C)C(C=O)=C[C@@](C)(COC(=O)c5ccco5)[C@@H]4[C@H](O)C[C@@]3(C)[C@]1(C)CC2 | -44.4% (active) | -18.1% (active) | -19.7% (active) | -76.3% (active) | 11.5% | -47.7% (active) | -6.76% (active) | -2.1% (active) | -24.1% (active) | -0.738% (active) | 0.404% (active) | -26.8% (active) | -3.22% (active) | -20.9% (active) | -0.264% (active) | 18.7% | 5.24% (active) | -75.5% (active) | -9.48% (active) | 0.299% (active) |
| Nc1ccc(C(=O)CSc2nc3ccccc3[nH]2)cc1 | 121% | 81.7% | 102% | 87.5% | 109% | 110% | 96.1% | 87.5% | 106% | 124% | 110% | 103% | 105% | 102% | 110% | 105% | 112% | 107% |  | 99.3% |
| CC(C)(C)n1cc(-c2ccnc(NCCCNS(=O)(=O)c3ccc(C(F)(F)F)cc3)c2)c(-c2cccc(O)c2)n1 | 0.948% (active) | 36.3% | 40.3% | 40.7% | 92.2% | 25.3% | 37.8% | 60.1% | 21.4% | 2.23% (active) | -7.63% (active) | -9.47% (active) | 28% | 36.1% | 41.7% | 70.1% | 31.3% | 42.5% |  | 34.6% |
| COc1cc2c(cc1OCCCCCn1c3ccccc3c3ccccc31)N=C[C@@H]1CCCN1C2=O | -65.7% (active) | 46.6% | -54.8% (active) | -75.8% (active) | -37.8% (active) | -63% (active) | 38.3% | -51.8% (active) | -0.543% (active) | -39.9% (active) | -54.5% (active) | -39.2% (active) | -30.6% (active) | -50% (active) | -7.21% (active) | -47.4% (active) | -68.9% (active) | -80.5% (active) | -63.4% (active) | -6.33% (active) |
| CC(=O)c1cc2c(N)c(C(=O)Nc3cccc4c3OCCO4)sc2nc1C | 67.1% | 102% | 103% | 90.2% | 104% | 104% | 71.7% | 8.65% (active) | 96.7% | 97.4% | 80.8% | 99.7% | 106% | 100% | 110% | 35.8% | 101% | 105% | 96.3% | 96.8% |
| O=C(NNC(=O)N1c2ccccc2C=Cc2ccccc21)c1ccc2ccccc2c1 | 98.5% | 89% | 90.5% | 88% | 102% | 96.1% | 96.8% | 94.1% | 95% | 94.9% | 87.2% | 96.7% | 94.9% | 91.3% | 91.8% | 110% | 102% | 101% | 101% | 93% |
| Cc1ccc(N2CCN(C(C)C(N)=O)CC2)cc1 (stereo unspecified) | 134% | 118% | 92.8% | 82.2% | 114% | 106% | 107% | 115% | 98.2% | 117% | 154% | 96.8% | 106% | 99% | 104% | 114% | 112% | 106% | 117% | 106% |
| C=C[C@@H]1C[C@@H]2Cc3c(C)cc(C)cc3N1O2 | 110% | 81.6% | 101% | 101% | 92.7% | 101% | 92.3% | 95.1% | -61.1% (active) | -50.7% (active) | 6.7% (active) | 74.7% | 98% | 86.5% | 83.6% | 105% | 106% | 103% |  | 102% |
| COc1c2occc2c(OC)c2c(=O)c(-c3cc(-c4ccc(F)cc4)c(C#N)c(N)n3)c(C)oc12 | 59.9% | 32% | 39.5% | 25.3% | 53.7% | 41.8% | 50.5% | 25.7% | 16% | 5.86% (active) | 15.5% | 27.3% | 49.1% | 91.9% | 19.4% | 56.5% | 21.3% | 15.2% | 43.7% | 68.2% |
| COc1cc(NC(N)=NCCC(C)(C)c2ccc(C(F)(F)F)cc2)ncc1C#N | 48.8% | 24.8% | 27.4% | 4.93% (active) | 13.8% | 45.1% | 40.8% | 48.1% | 24.6% | -10.7% (active) | -49% (active) | -48.7% (active) | 24.4% | 47.2% | 18.9% | 56.8% | 24.1% | 24% | 63% | 24.3% |
| CCCCNC(=O)Oc1ccc(/C(=C(\C)c2ccccc2)c2ccc(OCCN(CC)CC)cc2)cc1 | 92.1% | 80.8% | 83.3% | 44.1% | 88.1% | 88% | 82.5% | 65.3% | 60.1% | 42% | 14.5% | 49.8% | 77% | 77.7% | 79.7% | 74.5% | 77.2% | 75.1% | 39.8% | 84.4% |
